Shown are actives, neighbours in structure and some others; about 3.9% of the full set was active somewhere.
TWEAK-Fn14 inh: TWEAK-Fn14 signaling inhibition | TWEAK-stimulated Fn14 reporter cells, luciferase luminescence, 8 h | inhibition, % at 10 µM | 360,000 tested, 2% active | AID 1159606; in the data active means inhibition above about 50%
HSP90 refold inh: HSP90 refolding inhibition in rabbit reticulocyte lysate | luciferase refolding luminescence, 3 h | inhibition, % at 5.6 µM | 290,000 tested, 0.91% active;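 active means inhibition above the screen-wide mean plus 3 SD, computed separately per campaign, cut at about 16% in these data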;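 further: 0% = DMSO wells and 100% = 60 µM geldanamycin wells; inhibitors lower the luminescence because luciferase stays unfolded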
C8 TRAIL sens: sensitizes caspase-8 expressing cells to TRAIL. NB7+C8 cells + TRAIL, ATPlite viability luminescence. inhibition (viability loss, TRAIL sensitization), % at 10 µM. 360,000 tested, 1% active;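 active means compounds causing at least 50% loss of cell viability in the single-dose screen, relative to plate controls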
aSyn UTR inh: 5' untranslated region of α-synuclein, MLPCN primary screen; 300,000 tested, 0.82% active; inhibition, % (tested at 7.5 µM); alpha-synuclein 5'UTR reporter, inhibitor activity; in the data active means inhibition above about 60%;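 further: H4 neuroglioblastoma cells stably carrying SNCA 5'UTR luciferase fusion; 0% = DMSO wells and 100% = positive control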
HIF-2a inh: inhibitors of HIF-2a; 786-0 RCC cells HIF-2a reporter, luciferase luminescence, overnight; inhibition, % at 18.8 µM; 360,000 tested, 0.72% active; AID 624352;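 active means inhibition of the luminescence signal of 40% or more relative to plate controls, in a single-dose primary screen at 18.75 µM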
TROY signal inh: blocks TROY-dependent signaling in reporter cells | Q293 LMP1-TROYcd NF-kB luciferase reporter, 4 h | inhibition, % at 10 µM | 360,000 tested, 0.98% active | AID 1347056;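 active means compounds whose plate-normalised and pattern-corrected inhibition of the luciferase reporter signal at the single screening dose is 50% or more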
HSP90 inh confirm: HSP90 inhibition, confirmation assay. shares compounds with HSP90 refold inh. rabbit reticulocyte lysate, luciferase refolding luminescence, 3 h. inhibition, % at 5.9 µM. 2,300 tested, 64% active. AID 1846; in the data active means inhibition above about 18%;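 further: 0% = vehicle wells and 100% = reference inhibitor wells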
FLuc counter: blocks native firefly luciferase in HSP90 counter-screen | 2,300 tested, 48% active | purified native firefly luciferase, luminescence | shares compounds with HSP90 refold inh | AID 1847 | inhibition, % at 5.9 µM;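 active means inhibition above the mean inhibition of all tested sample wells plus 3 SD, cut at about 10% in these data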;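 further: 0% = DMSO with luciferase and 100% = wells lacking luciferase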
Target sequence (P08659 whole entry, looked up): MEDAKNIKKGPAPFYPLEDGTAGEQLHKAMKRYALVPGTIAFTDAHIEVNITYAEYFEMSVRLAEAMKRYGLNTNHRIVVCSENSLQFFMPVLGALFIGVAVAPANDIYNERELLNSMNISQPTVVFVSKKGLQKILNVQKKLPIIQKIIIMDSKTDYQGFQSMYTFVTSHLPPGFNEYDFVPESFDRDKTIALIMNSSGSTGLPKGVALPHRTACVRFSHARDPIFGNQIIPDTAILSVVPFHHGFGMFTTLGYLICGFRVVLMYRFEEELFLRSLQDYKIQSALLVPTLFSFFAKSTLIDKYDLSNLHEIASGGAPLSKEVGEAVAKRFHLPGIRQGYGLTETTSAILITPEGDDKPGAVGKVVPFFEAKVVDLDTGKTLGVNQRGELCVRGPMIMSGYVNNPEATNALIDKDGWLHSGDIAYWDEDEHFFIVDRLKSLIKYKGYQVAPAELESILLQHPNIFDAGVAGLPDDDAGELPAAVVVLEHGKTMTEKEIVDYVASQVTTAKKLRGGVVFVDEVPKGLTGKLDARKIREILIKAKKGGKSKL
Mdm2-MdmX confirm: confirmation of inhibitors of human Mdm2/MdmX interaction, set 2. SaOS-2 split-luciferase Mdm2/MdmX complementation, luminescence. AID 504601. shares compounds with HIF-2a inh. inhibition, % at 8 µM. 740 tested, 99% active;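 active means mean inhibition of the luminescence signal across two replicates at or above 26 percent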
HIF-2a inh conf: HIF-2a inhibition, single concentration confirmation | inhibition, % at 18.8 µM | shares compounds with HIF-2a inh | AID 651580 | 786-0 RCC cells, HIF-2a luciferase reporter luminescence, overnight | 1,800 tested, 56% active;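 active means mean inhibition across four replicates of at least 40 percent at the single tested concentration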
HIF-1a counter: HIF-1a inhibition counter-screen for HIF-2a hits; inhibition, % at 18.8 µM; 1,800 tested, 72% active; AID 651589; shares compounds with HIF-2a inh; MiaPaCa-2 HIF-1a luciferase reporter, desferoxamine, overnight;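 active means mean inhibition of the reporter signal across four replicates at the single tested dose of 50% or more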
The depositor's hits bear a star; . = not tested or not shown.

SMILES	TWEAK-Fn14 inh	HSP90 refold inh	C8 TRAIL sens	aSyn UTR inh	HIF-2a inh	TROY signal inh	HIF-2a inh conf	HIF-1a counter	others
CCOC(=O)c1cc2cc(OC)ccc2n1C1CCN(Cc2ccccc2)CC1	2.6	.	7.3	.	-89.1	-23.0	.	.
C=C1C(=O)OC2CC3(C)OC3C3OC3C3=CC(OC3=O)C12 (stereo not drawn)	23.6	.	15.5	.	61.3*	-2.7	67.7*	0.4
CCOC(=O)[C@]12Cc3cc(Cl)ccc3[C@H]1N(CC(=O)OC)C(=O)c1ccccc12	79.8*	.	58.1*	.	80.8*	29.5	93.9*	104.1*
O=P1(c2ccccc2)CC=CC1	16.8	.	-7.7	.	3.0	2.2	.	.
O=c1[nH]c2ccccc2n1C1CCN(Cc2ccc(-c3[nH]c4cc5ncnc5cc4nc3-c3ccccc3)cc2)CC1	-34.1	.	37.7	.	-47.9	1.0	.	.
C[n+]1c(-c2ccccc2)c2cc(N)ccc2c2ccc(N)cc21	9.2	38.9*	17.6	52.0	27.3	-0.1	.	.	HSP90 inh confirm=9.1;FLuc counter=1.5
CSCCC(c1nnnn1-c1ccc2c(c1)OCCO2)N1CCC(n2c(=O)[nH]c3ccccc32)CC1 (stereo not drawn)	26.3	.	3.3	.	-2.4	27.2	.	.
CC1OC(OC2C=C3CCC4C(CCC5(C)C(c6ccc(=O)oc6)CCC45O)C3(C)CC2)C(O)C(OC2OC(CO)C(O)C(O)C2O)C1O (stereo not drawn)	85.8*	.	74.5*	.	69.5*	40.4	32.0	104.8*
CCCCCCOc1ccc(CN2CCN(C)CC2)cc1	61.1*	18.6*	16.1	40.0	-91.5	65.0*	.	.	HSP90 inh confirm=38.9*;FLuc counter=24.8*
COc1ccc(-n2c(O)c(/C=C3\C=Nc4ccc(Br)cc43)c(=O)[nH]c2=O)cc1	20.9	4.2	10.7	-11.3	31.4	-18.0	.	.
O=C(CCc1ccccc1)N1Cc2cc(N3CCCCC3)ccc2-n2nncc2C1	-8.9	.	-5.6	.	16.7	11.0	.	.
CSc1nc(N)c(N=Nc2ccc([As](=O)(O)O)cc2)c(=O)[nH]1	21.5	21.2*	-9.3	-9.4	11.4	19.6	.	.	HSP90 inh confirm=22.4*;FLuc counter=-14.5
O=c1c2ccccc2nc(/C=C/c2ccc([N+](=O)[O-])o2)n1-c1ccc(O)cc1	92.6*	0.1	-14.2	100.5*	66.9*	33.2	1.6	104.6*
Fc1cccc(-c2ccc3c(c2)CN(C(=S)NCCc2ccccc2)Cc2cnnn2-3)c1	-4.3	.	20.3	.	-1.5	15.1	.	.
CCCCn1c(=O)c(C(=O)Nc2ccccn2)c(O)c2ccccc21	23.8	4.1	-12.8	18.1	15.7	-0.2	.	.
CC12CC[C@H]3[C@@H](CCC4(O)C[C@H](O)CCC34/C=N/NC(=O)c3ccccc3Cl)C1(O)CCC2C1=CC(=O)OC1 (stereo partly drawn)	-29.3	2.9	7.9	7.9	9.0	0.7	.	.
CCOC(=O)[C@]12Cc3cc(Cl)ccc3[C@H]1N(C(C)C)C(=O)c1ccccc12	78.3*	.	71.5*	.	90.4*	39.9	94.8*	104.2*
O=[N+]([O-])c1ccc(N2CCOCC2)c2c1no[n+]2[O-]	103.3*	.	93.6*	.	69.0*	37.6	58.0*	101.4*
COCCCn1c(N)c(C(=O)NCc2ccco2)c2nc3ccccc3nc21	.	20.6*	.	41.6	.	.	.	.	HSP90 inh confirm=2.3;FLuc counter=-4.9
COc1ccc(CN2Cc3cnnn3-c3ccccc3C2C#N)cc1 (stereo not drawn)	74.2*	.	47.9	.	89.6*	46.3	96.0*	105.0*
COC(=O)[C@@H]1[C@@H](C(=O)OC)C2(c3ccccc3-c3ccccc32)N(c2ccc(Cl)cc2)N1C#N	26.1	10.1	91.7*	16.4	93.6*	83.8*	92.4*	105.8*
C[C@H]1O[C@@H](OC2CC[C@]3(C=O)[C@H]4CC[C@]5(C)[C@@H](C6=CC(=O)OC6)CC[C@]5(O)[C@@H]4CC[C@]3(O)C2)CC2OC(C)(C)OC21 (stereo partly drawn)	81.1*	1.0	48.3*	95.7*	51.4*	42.2	33.0	103.3*
Cc1nc2cc(-c3ccc(Cl)cc3)nn2c(C)c1CCC(=O)N1CCC2(CC1)OCCO2	44.4	-1.1	9.6	.	81.2*	-11.8	89.3*	67.7*
CCCCN=C[C@]12CCC(O)CC1(O)CCC1[C@@H]2CC[C@]2(C)[C@H](C3C=CC(=O)O3)CCC12O (stereo partly drawn)	76.3*	1.1	42.2	96.0*	55.4*	35.0	20.7	104.5*	Mdm2-MdmX confirm=82.2*
O=C1/C(=C/c2ccccc2)C[C@@]2(O)[C@H]3Cc4ccc(O)c5c4[C@@]2(CCN3CC2CC2)C1O5 (stereo partly drawn)	91.4*	.	-22.9	.	95.5*	63.7*	.	.	Mdm2-MdmX confirm=103.0*
SMILES	TWEAK-Fn14 inh	HSP90 refold inh	C8 TRAIL sens	aSyn UTR inh	HIF-2a inh	TROY signal inh	HIF-2a inh conf	HIF-1a counter	others
CCOC(=O)[C@]12Cc3c(cc(OC)c(OC)c3OC)[C@H]1N(C(C)C)C(=O)c1cc(OC)ccc12	4.3	.	46.3	.	26.1	16.1	.	.
CC[C@H]1c2ccccc2[C@@H]2CC[C@H]1N2c1ccccc1	.	.	4.1	.	2.0	.	.	.
O=[N+]([O-])c1ccc(NCc2ccccc2)c2nonc12	.	-0.4	.	16.4	.	.	.	.
OCC[n+]1c2ccccc2nc2ccc(N3CCOCC3)cc21	8.4	22.2*	33.8	32.6	10.7	6.7	.	.	HSP90 inh confirm=29.7*;FLuc counter=17.6*
CCOC(=O)c1ccc(NC(=O)C2C3C=CC(O3)C2C(=O)O)cc1 (stereo not drawn)	.	35.2*	.	-76.8	.	.	.	.	HSP90 inh confirm=-8.3;FLuc counter=-14.9
C[C@]12CCC3C(CC[C@H]4C[C@@H](O)CC[C@]34C)C1C[C@H](Br)[C@@H]2O (stereo partly drawn)	1.0	.	0.8	.	-3.2	-1.7	.	.
N#CC1c2ccccc2-n2nncc2CN1Cc1cc(Cl)cc(Cl)c1 (stereo not drawn)	107.1*	.	75.9*	.	92.7*	90.6*	97.5*	107.1*
CC(C)(C)OC(=O)c1c(N)n(Cc2ccco2)c2nc3ccccc3nc12	11.7	28.6*	-2.8	-39.9	-46.3	-19.1	.	.	HSP90 inh confirm=5.8;FLuc counter=2.5
O=c1[nH]c2ccccc2n1C1CCN(C(c2cccs2)c2nnnn2-c2ccc3c(c2)OCCO3)CC1 (stereo not drawn)	49.1	.	2.9	.	-35.7	27.1	.	.

High-throughput results as filed in PubChem.
